# Measurements from PubChem BioAssay AID1030 (National Center for Advancing Translational Sciences (NCATS), 2008).
# The whole screen tested about 220,000 compounds, of which about 16,000 (7.3%) were called active. About 25% were inconclusive and are not listed. The call rests on the fitted dose curve; in most records, active means well fitted inhibition curve with a large enough effect (not every such curve was filed as active); inconclusive means small, poorly fitted or top-dose-only effect, or another doubt; inactive means no such curve, though single readings can be large or run the other way. Many of the other results were omitted from the sample, so actives are more common in it than they were.
# Molecular target: Aldehyde dehydrogenase 1A1 (Homo sapiens) (UniProt P00352)
# Sequence (P00352 whole entry, looked up): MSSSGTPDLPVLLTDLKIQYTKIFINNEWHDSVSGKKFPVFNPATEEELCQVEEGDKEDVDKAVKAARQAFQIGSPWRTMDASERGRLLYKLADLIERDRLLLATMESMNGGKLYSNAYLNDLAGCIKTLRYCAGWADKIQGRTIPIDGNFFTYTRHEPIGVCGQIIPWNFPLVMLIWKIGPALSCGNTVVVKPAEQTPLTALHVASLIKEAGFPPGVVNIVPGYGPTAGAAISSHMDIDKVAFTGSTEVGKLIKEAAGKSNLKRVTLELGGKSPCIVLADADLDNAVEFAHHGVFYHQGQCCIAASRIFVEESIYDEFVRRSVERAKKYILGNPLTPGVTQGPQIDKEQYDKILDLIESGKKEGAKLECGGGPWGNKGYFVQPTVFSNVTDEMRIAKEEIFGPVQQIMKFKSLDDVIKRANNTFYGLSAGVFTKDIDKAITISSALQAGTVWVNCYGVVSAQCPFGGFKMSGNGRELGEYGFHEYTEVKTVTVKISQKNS
# Test: qHTS Assay for Inhibitors of Aldehyde Dehydrogenase 1 (ALDH1A1);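 on activity, negative = inhibition: plate controls were no enzyme wells and a reference inhibitor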
# Settings: Purified ALDH1A1, NADH fluorescence, propionaldehyde substrate; series mostly up to 75.3 µM; activity, negative = inhibition: at the top concentration
# Potency means the concentration at half of the fitted maximal effect.
SMILES,"activity, negative = inhibition",Potency
NC(=O)c1nnsc1-c1ccc(-c2snnc2C(N)=O)cc1,6.42% (inactive),–
CSc1nc2ccccc2c(=O)n1Cc1ccc(F)cc1,8.56% (inactive),–
CCn1cc(-c2cc(C(=O)O)on2)c(C)n1,1.42% (inactive),–
Cc1ccc(C(=O)N2CCCCCC2)cc1Br,7.25% (inactive),–
C[C@H]1Cc2c(-c3ccccc3)nc3c(c2CO1)CN(S(=O)(=O)c1ccc(Cl)c2nonc12)CC3,-9.79% [at 13.5 µM] (inactive),–
CCC1CCCCN1C(=O)CSc1nc(C)cc(C)n1 (stereo not given),-4.6% (inactive),–
O=C(NC(=O)c1cc(OCC(F)(F)F)ccc1OCC(F)(F)F)Nc1ccccc1,1.1% (inactive),–
C=Cn1c(C(=O)O)ccc1-c1ccc(OC)cc1,-0.558% (inactive),–
COc1ccc(OC)c(C(=O)c2ccc(C(=O)O)cc2)c1,20.8% (inactive),–
N#CC1=C(N)OC2=C(C(=O)CCC2)C1C1CC=CCC1 (stereo not given),–,10 µM (active)
CCOC(=O)c1cnc2c(c(C)nn2CC)c1Cl,-22.9% (inactive),–
CC(=O)Cc1nsc(NC(=O)c2ccc(Cl)cc2Cl)n1,1.32% (inactive),–
O=C(CSc1nnc(-c2ccncc2)n1C1CCCCC1)Nc1ccccc1,1.01% (inactive),–
CCOc1cc(C(=S)N2CCOCC2)ccc1O,–,8.91 µM (active)
COc1ccc(C(CC(=O)O)NC(=O)Cc2ccccc2)cc1 (stereo not given),5.83% (inactive),–
Cc1cc(C)cc(NC(=O)N2CCCCCCC2)c1,-1.68% (inactive),–
Cc1ncc([N+](=O)[O-])n1CCOC(=O)c1ccc(Br)cc1,4.54% (inactive),–
C=CCSC1=C(C#N)C(c2cc(Br)c(O)c(OC)c2)CC(=O)N1 (stereo not given),–,25.1 µM (active)
CCOc1ccc(S(=O)(=O)NCCSc2ccccc2)cc1,–,6.31 µM (active)
N#C/C(=C\c1ccc(-c2cccc([N+](=O)[O-])c2)o1)C(=O)NCCN1CCOCC1,–,25.1 µM (active)
Cc1cccc(Oc2c([N+](=O)[O-])c(=O)n(C)c3ccccc23)c1,–,3.16 µM (active)
CCOC(=O)c1ccc(N2C(=O)CC(N3CC(C)OC(C)C3)C2=O)cc1 (stereo not given),–,7.94 µM (active)
O=C(O)/C=C/C(=O)NNc1ccc([N+](=O)[O-])cc1,–,14.1 µM (active)
CC1CCN(S(=O)(=O)c2ccc(S(=O)(=O)NCc3cccnc3)cc2)CC1,-2.72% (inactive),–
Cn1c(=O)c2c(nc(SCCNS(=O)(=O)c3ccccc3)n2C)n(C)c1=O,-4.35% (inactive),–
Cc1[nH]nc(SCC(=O)NCC(C)C)c1[N+](=O)[O-],-13.8% (inactive),–
Cc1ccc(S(=O)(=O)N(C)CC(=O)NC2CCCC2)cc1,-2.42% (inactive),–
CN(c1ccc(OCC(=O)OCC(=O)Nc2cccc([N+](=O)[O-])c2)cc1)S(=O)(=O)c1ccc(F)cc1,2.62% (inactive),–

SMILES,"activity, negative = inhibition",Potency
Nc1nnc(SCC(=O)NC2CCCc3ccccc32)s1 (stereo not given),2.71% (inactive),–
O=C(NNC(=O)c1cnccc1C(F)(F)F)c1ccc(Cl)cc1,10.2% (inactive),–
Cc1ccc(N2C(=O)CC(NCc3ccc4c(c3)OCO4)C2=O)cc1Cl (stereo not given),–,22.4 µM (active)
CC1(C)CCc2nc(SCc3ccccc3)c(C#N)cc2C1,-2.69% (inactive),–
Cc1cc([N+](=O)[O-])ccc1NC(=O)c1ccc(NC(=O)C(C)C)cc1,7.48% (inactive),–
O=[N+]([O-])c1ccc(NCCCO)c(C(F)(F)F)c1,–,15.8 µM (active)
COc1ccc(N2C(=O)C(Cc3ccccc3)NC2=S)cc1 (stereo not given),14.4% (inactive),–
O=C(CNC(=O)COc1ccccc1)NCCc1ccccn1,5.5% (inactive),–
CCOc1ccccc1/C=c1\sc2nc(-c3ccco3)nn2c1=O,–,28.2 µM (active)
CCOc1ccc(N2C(=O)CN(c3cccc4ccccc34)C2=S)cc1,1.45% (inactive),–
Cc1cccc(CCNS(=O)(=O)c2ccc(S(=O)(=O)NC3CCCC3)cc2)c1,-12.2% (inactive),–
C/C(=N/NC(=O)CSc1ccccn1)c1ccc([N+](=O)[O-])cc1,–,20 µM (active)
Nc1nc(O)c(CC(=O)O)s1,3.26% (inactive),–
O=C(CSc1ncccn1)NCCc1ccccc1,0.944% (inactive),–
Fc1cccc2ncnc(OCc3ccccc3)c12,-1.42% (inactive),–
CCOC(=O)/C(C#N)=C\c1c(C)cc(C)c(COC(C)=O)c1C,1.88% (inactive),–
C/C(=N\NC(=O)c1ccccc1C)c1ccc(N2CCOCC2)cc1,5.33% (inactive),–
COc1cc(NC(=O)c2cccnc2SC)cc(OC)c1,6.07% (inactive),–
C/C(=N\OC(=O)c1ccccc1)c1c(C)nc2cc(C)ccn12,2.96% (inactive),–
CCCn1c(N)c(C(=O)CSc2nc3ccccc3c(=O)n2-c2ccc(OC)cc2)c(=O)[nH]c1=O,-2.33% (inactive),–
O=C1NC(c2ccc(-c3ccccc3[N+](=O)[O-])o2)C(C(=O)c2ccc(Cl)cc2)C(O)(C(F)(F)F)N1 (stereo not given),–,20 µM (active)
Cc1c(Cl)c([N+](=O)[O-])nn1CCCC(=O)NC(C)c1ccccc1 (stereo not given),-5.68% (inactive),–
COC(=O)CCNc1ccc2c(c1)OCCO2,1.06% (inactive),–
Cc1cc(Cl)c(S(=O)(=O)NCC2CCCO2)cc1OCC(N)=O (stereo not given),-6.11% (inactive),–
O=C(N/N=C/c1ccccn1)c1ccc(S(=O)(=O)N2CCCCCC2)cc1,-7.41% (inactive),–
OCC1(Cc2ccccc2)CCN(Cc2cc3ccccc3o2)CC1,–,inactive
O=C(COc1ccc(S(=O)(=O)N2CCCCC2)cc1)NCc1ccccn1,-3.55% (inactive),–
